Vc quorum ag – inducers of Vibrio cholerae quorum light production without autoinducers, primary screen, BH1578 luxS cqsA deficient, single point. hit rate 0.16% among 350,000. activation, % at 18.7 µM. AID 588436, 2011. V. cholerae BH1578 lux reporter, luminescence, 6 h; in the data active = activation mostly above about 9.7%, no sharp cut-off
GDH-TPI inh – GDH-TPI coupling enzyme inhibitors, primary screen, artefact control for M. tuberculosis FBA inhibitor project, biochemical, absorbance, full deck; GDH-TPI coupled enzyme counterscreen, NADH absorbance; inhibition, % at 4.8 µM; hit rate 1.2% among 360,000; AID 588335, 2011; in the data active = inhibition above about 30%;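 note: 0% = DMSO wells and 100% = wells lacking the enzyme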
PrPC TRFRET – inhibitors of human cell surface prion protein PrPC, primary screen, cell-based, TR-FRET; Major prion protein (Homo sapiens), P04156; TR-FRET read-out; inhibition, % at 13.8 µM; hit rate 0.43% among 370,000; in the data active = inhibition above about 24%; note: 0% = median of the test wells and 100% = reference compound wells
SARS 3CLpro inh – SARS-CoV 3CLpro protease inhibitors, primary screen, biochemical, quenched FRET. Replicase polyprotein 1ab (Severe acute respiratory syndrome coronavirus), P0C6X7. recombinant SARS-CoV 3CLpro, quenched FRET peptide cleavage. inhibition, % at 6 µM. hit rate 0.14% among 290,000; in the data active = inhibition above about 12%
FBA Mtb inh – Mtb FBA enzyme inhibitors, primary screen, biochemical, fluorescence, strain H37Rv; Fructose-bisphosphate aldolase (Mycobacterium tuberculosis (strain ATCC 25618 / H37Rv)), …; purified M. tuberculosis FBA, fluorescence read-out; inhibition, % at 1 µM; hit rate 2.3% among 360,000; AID 588726, 2011; in the data active = inhibition above about 27%;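 note: 0% = vehicle and 100% = reference inhibitor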
Target sequence (P9WQA3 whole entry, looked up): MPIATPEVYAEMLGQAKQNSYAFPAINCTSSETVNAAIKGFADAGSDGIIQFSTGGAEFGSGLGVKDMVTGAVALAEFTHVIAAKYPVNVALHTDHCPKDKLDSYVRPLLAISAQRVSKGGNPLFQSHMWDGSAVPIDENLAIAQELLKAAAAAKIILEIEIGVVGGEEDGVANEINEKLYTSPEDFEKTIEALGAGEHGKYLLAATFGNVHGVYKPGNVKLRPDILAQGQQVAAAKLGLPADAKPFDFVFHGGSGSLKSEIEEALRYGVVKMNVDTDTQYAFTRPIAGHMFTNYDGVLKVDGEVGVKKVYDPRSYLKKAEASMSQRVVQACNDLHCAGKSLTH
The depositor's hits bear a star; i = inactive; . = no result shown; + = active, no number. Most compounds without a hit are left out; they make up all but 3.9% or so of the library.

SMILES	Vc quorum ag	GDH-TPI inh	PrPC TRFRET	SARS 3CLpro inh	FBA Mtb inh
O=C(Nc1nc2ccc(S(=O)(=O)N3CCCCC3)cc2s1)c1cccnc1	-1	40*	8	1	3
N#Cc1nc(-c2ccccc2F)oc1N1CCCC1	-2	19	6	-2	+
Cc1cccc(-c2cc(N3CCCN(C)CC3)n3nccc3n2)c1	1	2	-4	.	25
Cc1ccc(-c2ccc(/C=N/N3C(=O)C4C5C=CC(C6CC56)C4C3=O)o2)c([N+](=O)[O-])c1 (stereo not drawn)	i	21	-2	1	4
CCN1CCN(c2nc(C)nc3c2sc(=S)n3C)CC1	0	35*	-5	0	-1
Cc1cc(C)c2c(c1)OC(O)(C(F)F)CC2=O (stereo not drawn)	i	5	7	-2	0
CCOc1ccc(NC(=O)C2C3CC/C=C\CCC32)cc1 (stereo not drawn)	0	14	0	2	-2
O=C(NCc1nc2ccccc2[nH]1)c1ccco1	2	-10	2	-4	0
CN(C)c1c2ccccc2nc2c(F)c(F)c(F)c(F)c12	0	1	.	-1	117*
O=C(NCCNC(=O)c1cc(Cl)ccc1Cl)c1cnccn1	i	-2	5	-2	2
O=C(CCc1ccc(O)cc1)c1c(O)cc(O)cc1O[C@@H]1O[C@H](CO)[C@@H](O)[C@H](O)[C@H]1O	-4	33*	3	-3	2
NS(=O)(=O)c1ccc(N2N=C(c3ccccc3)CC2c2ccc(Br)cc2)cc1 (stereo not drawn)	i	9	15	.	187*
CCC(C(=O)Nc1cccc(C(=O)O)c1C)c1ccccc1 (stereo not drawn)	0	8	-5	-5	143*
Cn1c(=O)n(C)c2cc(/C=N/NC(=S)NCc3ccccc3)ccc21	i	34*	7	3	1
COc1ccccc1NCc1cc(=O)oc2c(C)c(O)ccc12	0	12	4	3	6
Cc1ccsc1/C=N/NC(=O)c1cc(-c2ccncc2)nc2ccccc12	0	43*	0	5	-4
CCc1noc(C)c1C(=O)Nc1nnc(CC(C)C)s1	i	-2	4	.	-2
C/C(=N\Nc1nc2ccccc2[nH]1)c1ccc2c(c1)OCCO2	0	13	2	0	3
CC(C)c1ccccc1NC(=O)CSc1n[nH]c(=O)n1C1CC1	-1	4	0	.	-1
CC(=O)c1ccc(Nc2nc(C(N)CC(C)C)cs2)cc1 (stereo not drawn)	0	32*	12	.	7
CN(C)CCCNC(=O)/C(=C\c1ccc(-c2cccc([N+](=O)[O-])c2)o1)NC(=O)c1ccccc1	-1	35*	-28	-2	-3
COc1ccc(C(=O)OCC(=O)N2CCN(S(=O)(=O)c3ccc(C)cc3)CC2)cc1[N+](=O)[O-]	-2	-4	-8	.	-2
O=c1oc2cc(Oc3c([N+](=O)[O-])cc(C(F)(F)F)cc3[N+](=O)[O-])ccc2c2c1CCCC2	0	22	0	3	+
N#Cc1c(-c2ccco2)cc(-c2ccccn2)nc1N	0	15	-8	-6	194*
O=S(=O)(Nc1nc2c(s1)CCCC2)c1ccc2ccccc2c1	17*	-2	3	-2	-2
SMILES	Vc quorum ag	GDH-TPI inh	PrPC TRFRET	SARS 3CLpro inh	FBA Mtb inh
CC(=O)c1sc(=S)n(-c2ccccc2)c1C	-1	68*	-9	1	2
O=S(=O)(Nc1nc2ccccc2nc1Cl)c1ccccc1	i	17	9	4	-2
NS(=O)(=O)c1ccc(N2N=C(c3ccccc3)CC2c2ccccc2)cc1 (stereo not drawn)	i	12	10	-1	+
O=C1CCCC(O)=C1C=Nc1ccc(O)cc1	i	35*	2	-6	-6
C=CCn1c(-c2ccccc2)nc(=S)c2c1CCCC2	0	-5	-2	1	4
O=C(CSc1nc(-c2ccco2)cc(C(F)(F)F)n1)NCC1CCCO1 (stereo not drawn)	i	31*	-2	-7	0
Cc1ccc2nc3c(cc(C(=O)NCCc4ccccc4)c(=N)n3CCCN3CCOCC3)c(=O)n2c1	0	1	-30	-7	122*
O=C1/C(=C/c2cccnc2)SC(=S)N1NS(=O)(=O)c1ccccc1	i	34*	6	4	0
